46 sequences from PMC7819943, “Rice protein-binding microarrays: a tool to detect cis-acting elements near promoter regions in rice” can be followed below.

In all, about 68,000 sequences were measured (“fluorescence intensity (a.u.)”: median about 9,100, highest 2% from about 16,000 on). This excerpt belongs to a sample that is enriched for the highest values.

The target in the assay is OsWRKY34 (Oryza sativa, UniProt Q0JBA9 1-250). The experiment in a line: protein-binding microarray (RPBM); PBS, 2% BSA, 51.3 ng/ul salmon testes DNA, 50 uM zinc acetate, 200 nM TF, 25 C, 1 h; high values mean tight binding. Conditions: protein: recombinant; tags: N-terminal polyhistidine and DsRed monomer fusion (pET32a); label: CyDye5-dUTP incorporated in the synthesized complementary strand; 3' TTTTT single-stranded linker to array surface; dsDNA, one strand shown. Summed up: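 Binding signal here means per-feature fluorescence intensity in arbitrary units. The values were read on an Axon 4000B scanner after a custom Agilent array, double-stranded by primer extension with Cy5-dUTP, was incubated with 200 nM protein at 25 °C for 1 h in PBS with 2% BSA, salmon testes DNA and 50 µM zinc acetate, then washed. The proteins were transcription factors with an N-terminal polyhistidine tag and DsRed, expressed in E. coli BL21-CodonPlus and purified on Ni–NTA.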
Chain of OsWRKY34 (Q0JBA9 entry or part of it): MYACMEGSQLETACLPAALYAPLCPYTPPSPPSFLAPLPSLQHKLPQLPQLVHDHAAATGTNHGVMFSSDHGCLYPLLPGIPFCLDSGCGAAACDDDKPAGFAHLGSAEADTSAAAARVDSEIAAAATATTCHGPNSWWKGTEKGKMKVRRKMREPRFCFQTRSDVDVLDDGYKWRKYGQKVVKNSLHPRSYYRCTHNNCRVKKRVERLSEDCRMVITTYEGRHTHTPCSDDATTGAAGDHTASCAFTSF
Take “TAAATGTTTAACGTCGTTGACTTTTTTAAACATGTATGACCGGAGTCACCTAGTGCAG”: the binding signal is 19200 fluorescence intensity (a.u.). “GTCGCCATCTTCCCATCCCCGCGCCGCCGTCCACCATGAGCGGAGTCACCTAGTGCAG”: the binding signal is 17200 fluorescence intensity (a.u.). As for “TGCACTTCTCCACTTCACTCCTCGTCTCTTGCCGTCTTTTCGGAGTCACCTAGTGCAG”, the figure is 13200 fluorescence intensity (a.u.); as for “TATGGGTAGGTTCTTGTTCTATGGGGCAGGGGTCTTAAAGCGGAGTCACCTAGTGCAG”, 17100 fluorescence intensity (a.u.). To “CGATCCGCTTGCAGGCGGCGGCGGCGGGAGGGTGGTGGGGCGGAGTCACCTAGTGCAG” belongs 18000 fluorescence intensity (a.u.). On to “TGCGAGTTCGTCGCCGCCTCCGCCGATCTCCATCAGGCGACGGAGTCACCTAGTGCAG”, for which the binding signal was 9610 fluorescence intensity (a.u.). Regarding “GTGGGGTTTTCGATGGTGTTTCATTCTTTTTCTCAATGTACGGAGTCACCTAGTGCAG”, the binding signal is 20300 fluorescence intensity (a.u.). As for “TGTACGTGACCAGTAACGCGTTGACCTTTTCTTTGTTGAACGGAGTCACCTAGTGCAG”, the figure is 17000 fluorescence intensity (a.u.); as for “TGTGTGGTAGTTCGGGGTGGACCTACTTCTAATTATTGGGCGGAGTCACCTAGTGCAG”, 14100 fluorescence intensity (a.u.); as for “CTACGATCAGAAACAGCGGGGCGGGTTGGGAGGGAGTCCACGGAGTCACCTAGTGCAG”, 15800 fluorescence intensity (a.u.). For “TACCGATGGGGCTCTTATACTCCAACTCTTGCCCTGTTTACGGAGTCACCTAGTGCAG”, the binding signal is 9020 fluorescence intensity (a.u.). To “ACCATAAAGCCAAGTTTCATCCATAATCCTTATTTTTCATCGGAGTCACCTAGTGCAG” belongs 8670 fluorescence intensity (a.u.). To “TGGGGATGGGGAATTGACCTGGGTAGGGGTGGTAATTGGGCGGAGTCACCTAGTGCAG” belongs 16000 fluorescence intensity (a.u.); to “CTACTTTCACTCCCACCCACCCGACACAGCCGGAGCGCGCCGGAGTCACCTAGTGCAG”, 8630 fluorescence intensity (a.u.); to “ATCGGTGGTGGTGGTGGTGGTGGCCATGAGTCTCGTTTGACGGAGTCACCTAGTGCAG”, 27500 fluorescence intensity (a.u.). Take “GGGTGAGTGTGTGTTGTGCGTTGTGAGTGTGTATGTGTTTCGGAGTCACCTAGTGCAG”: the binding signal is 17200 fluorescence intensity (a.u.).

“ATCTCTTTTGCATTTGTTCGTCCCTTTCGTTTTCAACTTGCGGAGTCACCTAGTGCAG”: the binding signal is 9290 fluorescence intensity (a.u.).

For “ACACCATGTTTCCACATTGCATTTCCTTCTGTTTTTTCTTCGGAGTCACCTAGTGCAG”, the binding signal is 17600 fluorescence intensity (a.u.). Turning to “CCGTCGTGCTGCGCCCTTCAATTTGTTGGTCTCGCTCGCCCGGAGTCACCTAGTGCAG”, the binding signal was 8490 fluorescence intensity (a.u.). “CTCCTCCCAACTTTCCCCTTTGCTACAGTAGCTCCTTCTTCGGAGTCACCTAGTGCAG”: the binding signal is 8100 fluorescence intensity (a.u.).

“GGGGCGCCGCCGTTCGTCCTGCTGCTTCCGCCGCATCCTGCGGAGTCACCTAGTGCAG”: the binding signal is 9650 fluorescence intensity (a.u.). Turning to “GATTGGTTGAAAATGTTTCTATTCTTAATGAATATCCTATCGGAGTCACCTAGTGCAG”, the binding signal is 8080 fluorescence intensity (a.u.).

Consider “TGAAAGGGGTTGATGTGTGGTGAAGGGTAGGTAATTTGTACGGAGTCACCTAGTGCAG”, for which the binding signal was 10700 fluorescence intensity (a.u.). As for “CTGAGTGGCTGGGTGGGGTAGTGAAAAAAATCATCGCGCGCGGAGTCACCTAGTGCAG”, the figure is 18200 fluorescence intensity (a.u.); as for “TGTTATGCAAATGTGCAAATGCAAAAGTTGGCCGCAAGAACGGAGTCACCTAGTGCAG”, 17600 fluorescence intensity (a.u.).

As for “TCTCTCTCTCTCTCCTCTGCATCCGCGCGCATTGCTCGATCGGAGTCACCTAGTGCAG”, the binding signal is 9000 fluorescence intensity (a.u.). For “CGCCGCCCATCTTGTCCCAATTCGGCTCCTATAAATTTCCCGGAGTCACCTAGTGCAG”, the binding signal was 8750 fluorescence intensity (a.u.).

For “TTATACCACCGGATGCTGACACCATTCATCCGCTCTTCCTCGGAGTCACCTAGTGCAG”, the binding signal is 10700 fluorescence intensity (a.u.).

With “AATTCTATGCCTCGATACATTTTTGGTGTTTATTATGGTTCGGAGTCACCTAGTGCAG”, the binding signal was 8460 fluorescence intensity (a.u.). Turning to “GGGGTTATGGTGGATTTGGTGCTTTGGGGCATTATGTTTACGGAGTCACCTAGTGCAG”, the binding signal was 13800 fluorescence intensity (a.u.). On to “CCCCACATCTTTTGCTAGCATGCCCCTACCCATTCATATTCGGAGTCACCTAGTGCAG”, for which the binding signal was 10500 ± 300 fluorescence intensity (a.u.). Consider “GGGCGAGGAGCAGCGGCGGGCGGGCGGATGAGGGGCGGCGCGGAGTCACCTAGTGCAG”, for which the binding signal is 11400 fluorescence intensity (a.u.). In the case of “CAAACAAAATGGGTTTCTTCTTACGGTTGTGGGCTTTTTCCGGAGTCACCTAGTGCAG”, the binding signal was 17400 fluorescence intensity (a.u.). To “GCTCCTCCTCCTCTTCCCGCCTCACCGCCGCACCACCTCTCGGAGTCACCTAGTGCAG” belongs 8550 fluorescence intensity (a.u.). For the sequence “TTACAAGACTTAATTTCAAGGTCCGTCGATTGTCTCTCCACGGAGTCACCTAGTGCAG”, the binding signal is 8830 fluorescence intensity (a.u.).

Regarding “AATACTTGCGAGCTCCGATCTCTTCTTCTTCTTCGTGAGCCGGAGTCACCTAGTGCAG”, the binding signal was 8180 fluorescence intensity (a.u.). To “TTTGGTTACCGCATTTTTGTGTTCTTCTGTGCAGTTTAGCCGGAGTCACCTAGTGCAG” belongs 8150 fluorescence intensity (a.u.); to “TCTGTGTTGGCGAGAGTTGGTGTCTGGAATTGGGCTTGGTCGGAGTCACCTAGTGCAG”, 9200 fluorescence intensity (a.u.); to “GGGGTCGGGGTGGGAGAGGGAGGCTACACTACAGCAGCAGCGGAGTCACCTAGTGCAG”, 11100 fluorescence intensity (a.u.). As for “ATTGTTTTTATAGGGGAGGGGAGGCGGGATCGAGCCCGGGCGGAGTCACCTAGTGCAG”, the figure is 15100 fluorescence intensity (a.u.). As for “AAGAGACTTCTATATCTCTATATCCTTCTTATTTGCGTCCCGGAGTCACCTAGTGCAG”, the binding signal was 8080 fluorescence intensity (a.u.). With “ATTTCTTGAACAGTTAAATACTTATAAATCCTTCACTTTTCGGAGTCACCTAGTGCAG”, the binding signal is 8050 fluorescence intensity (a.u.). As for “AGGTCGACGTGTATATGTTCGTCTTTCATATCTCTGCTCTCGGAGTCACCTAGTGCAG”, the figure is 9640 fluorescence intensity (a.u.); as for “TCATTCATATTATTTATTATTTAGTTGTTTGACTTTTTTTCGGAGTCACCTAGTGCAG”, 9600 fluorescence intensity (a.u.). Take “ACTCCATTTACGGGCAACTCTTGCTTGCGCAACGGGCCTTCGGAGTCACCTAGTGCAG”: the binding signal was 8790 fluorescence intensity (a.u.). As for “ATGCGTGTGGTTCTCCTGTCCGTTCTGTCATTTGGGTTTTCGGAGTCACCTAGTGCAG”, the figure is 20000 fluorescence intensity (a.u.).
